# Measured values reported in the supplement of paper PMC8728848.
# The entries come from a sample that favours the strongest signals as a whole.
# B1: PX9961M-bvu-482-23-482 (Bacteroides vulgatus) (protein)
# chain: WLDLAPSTQVDTETSINVLSDIEFTLNGIYSTMQSSDAYSGRLVYYGDVTGDDMQAVSSTKRTGNYYRFNFTKDNGPSSHWSYLYSIIQNCNLILMNVDKLSIDEDETEYKNDLKGQALAIRGMALFDLTRIFGYPYLKDNGASLGVPIVKELSTIDSKPARNTVAECYTEIISDLKNSTELLSGDFNKGKVNRWAAMTLLSRVYLYKGEYNEALTMAENAIKGAEKEGYALWTNEEYPTAWGNDASASNPGEILFEIVNLTTDSPGKESMGYLNSYNGYDDMCITCSFYQLLKKDPKDVRLKILSFDKKYYAYVNKYQPQQGENITDANIPLIRLSEAYLNAAEAAVQTGDNAKAVKYLNSIVQRANPENSVEGKTLTLENVLDERRKELVAEGHRMYDVIRNGMTVKRIDVKDSDINKTKHNTAYMEYDWNFHKILLPIPKKEMDANPNMKQNPGYVD
# Experiments:
# Assay in all cases: glycan array binding signal (z-score within array); higher = stronger binding
# Details in all cases: glycan notation: IUPAC condensed, linker removed
# Gal6S(b1-4)Glc6S = target: Gal6S(b1-4)Glc6S
# Procedure, shortened: (§1)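 Arrays were curated from the Consortium for Functional Glycomics database, 3228 in total, and kept only where the protein sequence was available. Binding is expressed as a within-array Z-score. This score was averaged across arrays of the same protein sequence at different concentrations or buffers and across linkers, and negative values can be read as non-binding.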
# Gal6S(b1-4)GlcNAc6S = target: Gal6S(b1-4)GlcNAc6S
# Procedure, shortened: as §1
# GalNAc(b1-4)GlcNAc6S = target: GalNAc(b1-4)GlcNAc6S
# Procedure, shortened: as §1
# [1] = target: GlcNAc(a1-4)Gal(b1-4)GlcNAc
# Procedure, shortened: as §1
# [2] = target: GlcNAc(a1-6)Gal(b1-4)GlcNAc
# Procedure, shortened: as §1
# GlcNAc(b1-3)Fuc = target: GlcNAc(b1-3)Fuc
# Procedure, shortened: as §1
# GlcNAc(b1-3)Gal(b1-4)Glc = target: GlcNAc(b1-3)Gal(b1-4)Glc
# Procedure, shortened: as §1
# [3] = target: GlcNAc(b1-3)Gal(b1-4)GlcNAc(b1-2)[GlcNAc(b1-3)Gal(b1-4)GlcNAc(b1-6)]Man(a1-6)[GlcNAc(b1-3)Gal(b1-4)GlcNAc(b1-2)Man(a1-3)]Man(b1-4)GlcNAc(b1-4)GlcNAc
# Procedure, shortened: as §1
# [4] = target: GlcNAc(b1-3)Gal(b1-4)GlcNAc(b1-3)Gal(b1-4)GlcNAc(b1-2)Man(a1-3)[GlcNAc(b1-3)Gal(b1-4)GlcNAc(b1-3)Gal(b1-4)GlcNAc(b1-2)Man(a1-6)]Man(b1-4)GlcNAc(b1-4)[Fuc(a1-6)]GlcNAc
# Procedure, shortened: as §1
# [5] = target: GlcNAc(b1-3)Gal(b1-4)GlcNAc(b1-3)Gal(b1-4)GlcNAc(b1-3)Gal(b1-4)GlcNAc(b1-2)[GlcNAc(b1-3)Gal(b1-4)GlcNAc(b1-3)Gal(b1-4)GlcNAc(b1-3)Gal(b1-4)GlcNAc(b1-6)]Man(a1-6)[GlcNAc(b1-3)Gal(b1-4)GlcNAc(b1-3)Gal(b1-4)GlcNAc(b1-3)Gal(b1-4)GlcNAc(b1-2)Man(a1-3)]Man(b1-4)GlcNAc(b1-4)[Fuc(a1-6)]GlcNAc
# Procedure, shortened: as §1
# [6] = target: GlcNAc(b1-3)Gal(b1-4)GlcNAc(b1-3)Gal(b1-4)GlcNAc(b1-3)Gal(b1-4)GlcNAc(b1-3)Gal(b1-4)GlcNAc(b1-2)[GlcNAc(b1-3)Gal(b1-4)GlcNAc(b1-3)Gal(b1-4)GlcNAc(b1-3)Gal(b1-4)GlcNAc(b1-3)Gal(b1-4)GlcNAc(b1-6)]Man(a1-6)[GlcNAc(b1-3)Gal(b1-4)GlcNAc(b1-3)Gal(b1-4)GlcNAc(b1-3)Gal(b1-4)GlcNAc(b1-3)Gal(b1-4)GlcNAc(b1-2)Man(a1-3)]Man(b1-4)GlcNAc(b1-4)[Fuc(a1-6)]GlcNAc
# Procedure, shortened: as §1
# [7] = target: GlcNAc(b1-3)Gal(b1-4)GlcNAc(b1-6)[GlcNAc(b1-3)Gal(b1-3)]GalNAc
# Procedure, shortened: as §1
# [8] = target: Man(a1-2)Man(a1-2)Man(a1-6)[Man(a1-3)]Man
# Procedure, shortened: as §1
# [9] = target: Man(a1-3)[Man(a1-6)]Man(a1-6)[Man(a1-3)]Man
# Procedure, shortened: as §1
# Neu5Ac(a2-3)Gal = target: Neu5Ac(a2-3)Gal
# Procedure, shortened: as §1
# [10] = target: Neu5Ac(a2-3)Gal(b1-3)GalNAc(b1-4)[Neu5Ac(a2-8)Neu5Ac(a2-3)]Gal(b1-4)Glc
# Procedure, shortened: as §1
# [11] = target: Neu5Ac(a2-3)Gal(b1-3)GlcNAc(b1-2)Man
# Procedure, shortened: as §1
# [12] = target: Neu5Ac(a2-3)Gal(b1-4)GlcNAc(b1-3)Gal(b1-4)GlcNAc(b1-3)GalNAc
# Procedure, shortened: as §1
# [13] = target: Neu5Ac(a2-3)Gal(b1-4)GlcNAc(b1-3)GalNAc
# Procedure, shortened: as §1
# [14] = target: Neu5Ac(a2-3)Gal(b1-4)[Fuc(a1-3)]GlcNAc
# Procedure, shortened: as §1
# [15] = target: Neu5Ac(a2-6)Gal(b1-4)GlcNAc
# Procedure, shortened: as §1
# [16] = target: Neu5Ac(a2-6)Gal(b1-4)GlcNAc(b1-2)Man(a1-3)Man(b1-4)GlcNAc(b1-4)GlcNAc
# Procedure, shortened: as §1
# [17] = target: Neu5Ac(a2-6)Gal(b1-4)GlcNAc(b1-2)Man(a1-6)[Man(a1-3)]Man(b1-4)GlcNAc(b1-4)GlcNAc
# Procedure, shortened: as §1
# [18] = target: Neu5Ac(a2-6)Gal(b1-4)GlcNAc(b1-3)GalNAc
# Procedure, shortened: as §1
# [19] = target: Neu5Ac(a2-8)Neu5Ac(a2-3)[Gal(b1-3)GalNAc(b1-4)]Gal(b1-4)Glc
# Procedure, shortened: as §1
# [20] = target: Neu5Ac(a2-8)Neu5Gc(a2-3)Gal(b1-4)GlcNAc
# Procedure, shortened: as §1
# Neu5Ac(b2-6)GalNAc = target: Neu5Ac(b2-6)GalNAc
# Procedure, shortened: as §1
binder,measurement,setting,value
B1,glycan array binding signal (z-score),Gal6S(b1-4)Glc6S,-0.529
same,glycan array binding signal (z-score),Gal6S(b1-4)GlcNAc6S,-0.084
same,glycan array binding signal (z-score),GalNAc(b1-4)GlcNAc6S,-0.209
same,glycan array binding signal (z-score),[1],-0.43
same,glycan array binding signal (z-score),[2],-0.826
same,glycan array binding signal (z-score),GlcNAc(b1-3)Fuc,0.451
same,glycan array binding signal (z-score),GlcNAc(b1-3)Gal(b1-4)Glc,-0.369
same,glycan array binding signal (z-score),[3],-0.33
same,glycan array binding signal (z-score),[4],0.761
same,glycan array binding signal (z-score),[5],1.99
same,glycan array binding signal (z-score),[6],1.58
same,glycan array binding signal (z-score),[7],0.464
same,glycan array binding signal (z-score),[8],0.455
same,glycan array binding signal (z-score),[9],2.74
same,glycan array binding signal (z-score),Neu5Ac(a2-3)Gal,-0.037
same,glycan array binding signal (z-score),[10],0.996
same,glycan array binding signal (z-score),[11],0.535
same,glycan array binding signal (z-score),[12],-0.629
same,glycan array binding signal (z-score),[13],0.638
same,glycan array binding signal (z-score),[14],-0.48
same,glycan array binding signal (z-score),[15],0.329
same,glycan array binding signal (z-score),[16],-0.834
same,glycan array binding signal (z-score),[17],0.152
same,glycan array binding signal (z-score),[18],-0.573
same,glycan array binding signal (z-score),[19],-0.531
same,glycan array binding signal (z-score),[20],18
same,glycan array binding signal (z-score),Neu5Ac(b2-6)GalNAc,-0.083
